Measured values published in the supplement of paper PMC3545927.
The list shows a part of the results. How many sequences the whole screen found active is unknown.

Molecular target: furin, P09958
Test: furin cleavage Z-score vs untreated control; higher = more cleavage, active = 3.5 or more, inactive = 1 or less, 8 variable residues between constant flanks
How it was run: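 Read counts from sequencing released DNA gave abundance for each bead-bound 8-mer peptide–cDNA fusion cut by purified furin over 7.5, 15 or 30 min. The cleavage Z-score compares log counts with furin-free reactions after lowess adjustment and median absolute deviation scaling.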
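Note: purified furin at 1:10 enzyme:substrate in 50 mM HEPES pH 7.5.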

Sequence of furin, P09958 (P09958 whole entry): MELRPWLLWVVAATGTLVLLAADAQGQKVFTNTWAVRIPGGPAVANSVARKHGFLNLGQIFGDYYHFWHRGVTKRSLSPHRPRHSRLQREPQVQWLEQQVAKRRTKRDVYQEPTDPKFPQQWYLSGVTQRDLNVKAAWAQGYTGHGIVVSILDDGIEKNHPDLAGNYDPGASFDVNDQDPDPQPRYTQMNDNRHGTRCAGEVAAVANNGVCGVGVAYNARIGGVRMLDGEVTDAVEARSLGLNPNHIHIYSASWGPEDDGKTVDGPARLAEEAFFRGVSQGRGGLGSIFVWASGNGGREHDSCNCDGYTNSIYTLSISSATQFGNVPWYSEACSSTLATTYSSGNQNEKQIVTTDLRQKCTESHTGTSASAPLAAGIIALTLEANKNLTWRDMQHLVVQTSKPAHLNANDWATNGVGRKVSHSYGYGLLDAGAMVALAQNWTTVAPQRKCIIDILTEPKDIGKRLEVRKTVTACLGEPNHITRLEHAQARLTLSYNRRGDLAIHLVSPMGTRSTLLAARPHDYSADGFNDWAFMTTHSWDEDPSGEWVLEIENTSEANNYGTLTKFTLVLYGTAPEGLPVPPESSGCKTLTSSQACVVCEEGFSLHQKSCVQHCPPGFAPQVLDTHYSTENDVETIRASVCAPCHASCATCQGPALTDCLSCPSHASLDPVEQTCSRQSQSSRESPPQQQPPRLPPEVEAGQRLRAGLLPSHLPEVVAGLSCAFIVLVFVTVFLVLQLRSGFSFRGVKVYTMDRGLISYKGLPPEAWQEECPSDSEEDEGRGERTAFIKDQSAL

Row | Sequence | furin cleavage Z-score (7.5 min) | furin cleavage Z-score (15 min) | furin cleavage Z-score (30 min)
1 | CALAVFGPLWAGNASASA [HC607] | 0.672 (inactive) | 0.344 (inactive) | 1.61
2 | CALPGCSFSIAGNASASA [HC245] | -0.725 (inactive) | 0.0221 (inactive) | 1.53
3 | CAEVVTSTWEAGNASASA [HC2252] | 1.19 | 1.24 | -0.113 (inactive)
4 | CATTPCSGSKAGNASASA [HC1934] | -0.794 (inactive) | 0.477 (inactive) | -0.455 (inactive)
5 | CASTGLYHVTAGNASASA [HC259] | 1.56 | 0.496 (inactive) | -0.862 (inactive)
6 | CAMEECSQLLAGNASASA [HC1745] | 0.641 (inactive) | 1.59 | 1.09
7 | CANTRPPLGNAGNASASA [HC431] | -0.78 (inactive) | -0.196 (inactive) | 0.451 (inactive)
8 | CAYLEVVTSTAGNASASA [HC2269] | 1.41 | 0.163 (inactive) | 0.356 (inactive)
9 | CARRARFLHEAGNASASA [FS-2177] | 0.34 (inactive) | 2.97 | 5.38 (active)
10 | CARPQRSACHAGNASASA [FS-1832] | -0.244 (inactive) | 1.03 | 2.47
11 | CARRGREILLAGNASASA [HC663] | 2.14 | 3.52 (active) | 5.12 (active)
12 | CARPRRETCHAGNASASA [FS-2358] | 7.06 (active) | 6.02 (active) | 6.63 (active)
13 | CARRGRSRSRAGNASASA [FS-2774] | -0.725 (inactive) | -0.261 (inactive) | -0.331 (inactive)
14 | CARRARVVHMAGNASASA [FS-2772] | -0.133 (inactive) | -2.18 (inactive) | -0.247 (inactive)
15 | CARRARSLALAGNASASA [FS-2770] | 4.92 (active) | 6.9 (active) | 6.89 (active)
16 | CARRGRFKGLAGNASASA [FS-2773] | -2.35 (inactive) | 0.257 (inactive) | -0.0126 (inactive)
17 | CAVGSSIASWAGNASASA [HC513] | 1.24 | 0.758 (inactive) | 1.42
18 | CAEVVTSIWVAGNASASA [HC2204] | -1.22 (inactive) | -0.886 (inactive) | -0.589 (inactive)
19 | CAQTFLATCIAGNASASA [HC694] | -1.16 (inactive) | 1.03 | 0.494 (inactive)
20 | CAEVVTCTWVAGNASASA [HC154] | 0.26 (inactive) | 0.377 (inactive) | 0.00628 (inactive)
21 | CAWAKHMWNFAGNASASA [HC1041] | 2.37 | 1.51 | -0.0839 (inactive)

Row | Sequence | furin cleavage Z-score (7.5 min) | furin cleavage Z-score (15 min) | furin cleavage Z-score (30 min)
22 | CARQSRAPSKAGNASASA [FS-3044] | -0.34 (inactive) | -1.03 (inactive) | 0.0856 (inactive)
23 | CARRARVVWCAGNASASA [FS-1773] | -0.495 (inactive) | -0.908 (inactive) | -1.05 (inactive)
24 | CARRARFVSKAGNASASA [FS-2592] | 1.79 | 3.6 (active) | 4.51 (active)
25 | CATSCGNTLTAGNASASA [HC1514] | 0.831 (inactive) | -1.07 (inactive) | 0.652 (inactive)
26 | CALSSREARVAGNASASA [FS-273] | 0.397 (inactive) | 1.38 | -0.0178 (inactive)
27 | CATSNRQPRKAGNASASA [FS-1426] | 0.777 (inactive) | 2.06 | 3.28
28 | CALSSRTARSAGNASASA [FS-828] | 10.9 (active) | 12.5 (active) | 10.5 (active)
29 | CAVYSTTSRSAGNASASA [HC1389] | 0.122 (inactive) | -0.119 (inactive) | -0.531 (inactive)
30 | CALSSRVPRSAGNASASA [FS-616] | 10.7 (active) | 10.8 (active) | 8.57 (active)
31 | CAVSGRVPRSAGNASASA [FS-1103] | 8.22 (active) | 7.59 (active) | 5.91 (active)
32 | CAPFSRVPRKAGNASASA [FS-1380] | 4.53 (active) | 5.54 (active) | 7.08 (active)
33 | CAPFPRDVGKAGNASASA [FS-2542] | 0.749 (inactive) | 0.654 (inactive) | -0.494 (inactive)
34 | CAEVVVCCSMAGNASASA [HC2130] | 0.168 (inactive) | -0.257 (inactive) | -0.566 (inactive)
35 | CALSSRHSRSAGNASASA [FS-688] | 7.04 (active) | 9.83 (active) | 7.06 (active)
36 | CAESGRENRSAGNASASA [FS-764] | 0.222 (inactive) | 0.598 (inactive) | -0.14 (inactive)
37 | CARIGRTARSAGNASASA [FS-559] | 14.2 (active) | 12.8 (active) | 11.2 (active)
38 | CAVSGRRNRSAGNASASA [FS-1435] | 7.11 (active) | 8.52 (active) | 7.39 (active)
39 | CADVVTSTWVAGNASASA [HC2151] | 0.471 (inactive) | -0.0629 (inactive) | 0.991 (inactive)
40 | CALLGPADGMAGNASASA [HC666] | -0.849 (inactive) | -0.827 (inactive) | -0.909 (inactive)
41 | CATYVYNHLTAGNASASA [HC634] | -0.232 (inactive) | 0.658 (inactive) | 0.0846 (inactive)
42 | CAYEECSQHLAGNASASA [HC1669] | 1.21 | 0.943 (inactive) | 2.11
